Inconclusive results are not listed. Active and inactive are the calls of the source. Calls follow the shape of the dose curve; as a rule, active = well fitted inhibition curve with a large enough effect; inconclusive = small, poorly fitted or top-dose-only effect; inactive = flat fitted curve, though single readings scatter.

The record followed here is PubChem BioAssay AID602358 (National Center for Advancing Translational Sciences (NCATS), 2012).

For this assay, the target named is Luciferin 4-monooxygenase (Photinus pyralis) (UniProt P08659). Briefly: FLuc inhibitory activity for the follow-up compounds in a biochemical assay with Km concentrations of substrate and 500microM CoASH. Particulars: purified FLuc, Km substrates + 500 uM CoASH, luminescence; series mostly up to 57.5 µM. The source says: NCGC Assay Overview: Firefly (Photinus pyralis) luciferase is one of the most commonly used transcriptional reporters. It is considered one of the more dynamically responsive reporters - that is, responsive to changes in reporter transcription - as it requires no post-translational modifications and is enzymatically active directly after protein synthesis (Wood, 1998). With no endogenous expression in mammalian cells and without the requirement of external excitation, it offers very little background signal, thus generally providing excellent signal to background for most assays. Previous profiling work to determine the prevalence of compounds that affect FLuc enzymatic activity (PubChem AID 411) identified that ~3% of the MLSMR library (then at ~72K) inhibited FLuc. […] Of the compounds identified in this profile that inhibited FLuc, 151 compounds were selected for further analysis, in an effort to better understand their mode of inhibiting FLuc. The assay described here was to determine the activity of the compounds in an FLuc assay that contained KM concentrations of substrates and 500uM CoASH.
Luciferin 4-monooxygenase (Photinus pyralis), sequence (P08659 whole entry, looked up): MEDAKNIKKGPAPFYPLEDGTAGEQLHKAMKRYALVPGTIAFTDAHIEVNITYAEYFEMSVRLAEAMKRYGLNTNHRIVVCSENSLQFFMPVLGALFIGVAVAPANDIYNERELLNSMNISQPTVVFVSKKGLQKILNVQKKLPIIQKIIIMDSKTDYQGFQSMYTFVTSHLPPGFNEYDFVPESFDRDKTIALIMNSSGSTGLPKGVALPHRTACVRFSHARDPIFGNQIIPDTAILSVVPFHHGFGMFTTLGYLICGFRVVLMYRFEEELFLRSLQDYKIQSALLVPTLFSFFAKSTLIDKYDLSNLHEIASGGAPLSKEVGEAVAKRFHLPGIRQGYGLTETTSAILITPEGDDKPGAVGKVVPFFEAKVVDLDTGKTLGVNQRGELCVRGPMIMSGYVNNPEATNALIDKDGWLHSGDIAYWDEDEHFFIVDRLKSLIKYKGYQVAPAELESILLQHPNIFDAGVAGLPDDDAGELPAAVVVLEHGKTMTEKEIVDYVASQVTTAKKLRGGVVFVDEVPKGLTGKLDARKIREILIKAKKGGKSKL
NCGC Assay Protocol Summary: Reagents: 50mM Tris acetate, pH 7.5; 10mM Mg acetate; 10uM D-luciferin (Sigma #L9504); 10uM ATP; 0.01% Tween-20; 0.05% BSA; 10nM P. pyralis luciferase (Sigma #L9506); 500 uM CoASH Control compounds used were two known firefly luciferase inhibitors (3-(5-(3-chlorophenyl)-1,2,4-oxadiazol-3-yl)benzoic acid and 5-(2-fluorophenyl)-3-phenyl-1,2,4-oxadiazole), and DMSO. Three microliters containing firefly luciferase substrates in buffer (final concentrations: 50mM Tris acetate, pH 7.5, 10mM Mg acetate, 0.01% Tween-20, 0.05% BSA, 10uM D-luciferin, 10uM ATP, and 500 uM CoASH) are dispensed into each well of a Greiner white, solid-bottom 1536-well format plate using a flying reagent dispenser (FRD). These assay plates were then treated with 23nL of compound or DMSO using a Kalypsys pin tool, which allows for delivery of a 12-point intraplate titration of each compound to the assay plate (quantitative HTS), with a final compound concentrations ranging from approximately ~60uM to 0.3nM. One microliter of firefly luciferase in 500mM Tris-acetate buffer was then delivered by FRD to each well for a final enzyme concentration of 10nM. Luciferase activity was then measured using a ViewLux CCD imager (PerkinElmer), with an average exposure time of 2-30 seconds (2X binning, medium/high gain).
Take `Cc1ccc(S(=O)(=O)N2CCOCC2)cc1C(=O)Nc1ccccc1C(=O)O`: the Potency entry is “inactive”. On to `COc1cccc(-c2nc3ccccc3s2)c1`, for which the Potency is 0.517 µM (active).

Regarding `O=C(O)c1ccccc1NC(=O)c1ccccc1Nc1ccccc1`, the Potency was 9.19 µM (active). With `CCCC(=O)Nc1nc2ccc(OCC)cc2s1` the figure was 10.3 µM (active); with `COc1ccccc1C(=O)Nc1ccc(C(=O)O)cc1`, “inactive”. With `O=C(Nc1c(Cl)cc(Cl)cc1-c1nc2ccccc2s1)c1ccc(Br)o1` the entry was “inactive”. Then `Cc1ccc2nc(-c3ccc(NC(=O)CN4CCN(C(=O)c5ccco5)CC4)cc3)sc2c1`, with 3.66 µM (active); and `COc1ccc(C(=O)Nc2ccccc2-c2nc3ccccc3s2)c(OC)c1`, with “inactive”; and `Nc1ccc(-c2nc3cc(N)ccc3s2)cc1`, with 0.259 µM (active). As for `O=C(O)c1cccc(NC(=O)c2ccccc2NC(=O)c2ccccc2F)c1`, the Potency was 18.3 µM (active). On to `O=C(Nc1ccccc1C(=O)O)c1cccc(NC(=O)c2ccc(Br)o2)c1`, for which the Potency was 10.3 µM (active). Then `c1ccc2sc(-c3ccc4c(c3)OCO4)nc2c1`, with 0.103 µM (active); and `Cc1cccc(C(=O)Nc2ccc(-c3nc4ccccc4s3)cc2Cl)c1`, with 18.3 µM (active). With `O=C(COC(=O)c1ccccc1[N+](=O)[O-])c1ccc2c(c1)OCO2` the figure was 0.0023 µM (active); with `Oc1ccc(-c2nc3ccccc3s2)c(O)c1`, 1.83 µM (active). Then `O=C(Nc1ccccc1C(=O)O)c1ccc(NC(=O)C2CCCO2)cc1` (stereo not given), with 5.8 µM (active); and `Cc1cccc(C(=O)Nc2ccccc2C(=O)Nc2ccc(C(=O)O)cc2)c1`, with 5.8 µM (active). Consider `CC(C)(C)C(=O)Nc1ccc(-c2nc3ccccc3s2)cc1`, for which the Potency is 0.0103 µM (active). Then `Cc1c(C)c2ccc(OCC(=O)Nc3ccccn3)c(C)c2oc1=O`, with 0.0041 µM (active); and `COc1ccc(NS(=O)(=O)c2cccc(C(=O)Nc3ccccc3C(=O)O)c2)cc1`, with “inactive”. With `O=C(O)c1ccc(NC(=O)c2ccccc2NC(=O)c2cccc(Br)c2)cc1` the figure was 7.3 µM (active). Then `O=C(O)c1ccc(NC(=O)c2ccccc2NC(=O)c2ccccc2Cl)cc1`, with 16.3 µM (active); and `O=C(Nc1ccccc1C(=O)Nc1ccccc1C(=O)O)c1ccccc1`, with 10.3 µM (active); and `O=C(Nc1ccccc1C(=O)O)c1ccccc1`, with 23.1 µM (active). `Nc1ccc2nc(-c3ccccc3)sc2c1`: the Potency is 0.058 µM (active). With `Cc1cccc(NS(=O)(=O)c2cccc(C(=O)Nc3cccc(C(=O)O)c3)c2)c1` the entry was “inactive”; with `COc1cc(OC)cc(C(=O)Nc2ccccc2-c2nc3ccccc3s2)c1`, “inactive”. With `Cc1c(NS(C)(=O)=O)cccc1-c1nc2ccccc2s1` the figure was 3.66 µM (active); with `O=C(O)c1ccc(NC(=O)c2cc(S(=O)(=O)N3CCCCC3)c(Cl)cc2Cl)cc1`, “inactive”; with `O=C(Nc1cccc(-c2nc3ccccc3s2)c1)C1=COCCO1`, 7.3 µM (active). Then `O=C(Nc1ccc(-c2nc3ccccc3s2)cc1)C1=COCCO1`, with 0.0259 µM (active); and `Nc1cccc(-c2nc3ccc(N)cc3s2)c1`, with 0.146 µM (active); and `COc1ccc(-c2nc3ccccc3s2)cc1O`, with 0.0326 µM (active). `C/C(=N\NC(=O)c1ccccc1NC(=O)c1ccc(Cl)cc1)c1ccncc1`: the Potency was 0.0046 µM (active). For the molecule `COc1ccc(C(=O)Nc2ccccc2C(=O)Nc2ccccc2C(=O)O)cc1`, the Potency was 0.116 µM (active).

Take `O=C(Cc1ccccc1)Nc1ccc(C(=O)Nc2ccccc2C(=O)O)cc1`: the Potency is 9.19 µM (active).

Take `Nc1ccccc1-c1nc2ccccc2s1`: the Potency was 3.26 µM (active). For the molecule `CC(=O)Nc1cccc(-c2nc3ccccc3s2)c1C`, the Potency is 13 µM (active). With `O=C(Nc1ccccc1C(=O)O)c1cccc(S(=O)(=O)N2CCCC2)c1` the figure was 18.3 µM (active); with `COc1ccc2nc(NC(=O)c3cccc(S(=O)(=O)N4CCOCC4)c3)sc2c1`, 14.6 µM (active).
